The source of these data is PubChem BioAssay AID1851 (National Center for Advancing Translational Sciences (NCATS), 2009).

Each structure is given as a SMILES string. Where “and” joins values, the source holds several entries; their conditions need not be identical. Equal values may be shown once. The campaign covered roughly 16,000 compounds. About 5,800 (36%) were called active. About 23% were inconclusive and are not listed. Calls come from the whole dose curve; as a rule, active = well fitted curve in the direction sought with a large enough effect; inconclusive = small, poorly fitted or top-dose-only effect, or effect the other way; inactive = no such curve, though single readings can be large or run the other way. The list shows a part of the results.
% is set by controls: 0 for no effect and ±100 for the full control effect.

Sequence of Cytochrome P450 2C19 (Homo sapiens) (P33261 whole entry, looked up): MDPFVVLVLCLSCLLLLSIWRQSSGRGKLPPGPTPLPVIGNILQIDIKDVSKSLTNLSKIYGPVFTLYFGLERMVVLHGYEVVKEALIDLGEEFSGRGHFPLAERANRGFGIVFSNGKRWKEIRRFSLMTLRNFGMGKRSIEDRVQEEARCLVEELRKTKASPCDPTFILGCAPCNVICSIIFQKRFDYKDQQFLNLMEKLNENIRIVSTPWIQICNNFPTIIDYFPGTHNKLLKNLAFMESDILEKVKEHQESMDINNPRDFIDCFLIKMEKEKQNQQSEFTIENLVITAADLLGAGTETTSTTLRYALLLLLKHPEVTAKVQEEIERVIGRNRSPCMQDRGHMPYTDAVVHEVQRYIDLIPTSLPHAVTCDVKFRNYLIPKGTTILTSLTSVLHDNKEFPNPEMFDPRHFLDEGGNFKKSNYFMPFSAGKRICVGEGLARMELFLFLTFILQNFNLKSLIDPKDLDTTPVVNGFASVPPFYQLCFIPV

This test concerns the target Cytochrome P450 2C19 (Homo sapiens) (UniProt P33261). The test can be described thus: Cytochrome panel assay with activity outcomes. Conditions: recombinant CYP, pro-luciferin dealkylation, luminescence, p450-cyp2c19; series mostly up to 57.1 µM; activity, negative = inhibition: at the top concentration.
For orientation: AC50 means the midpoint of the concentration-response curve, whichever way the signal moves. For the compound `CN(Cc1ccco1)c1ncnc2ccc(-c3ccccc3C#N)cc12`, the AC50 was 1.26 µM (active).
On to `O=c1cc(-c2ccccc2)[nH]n1-c1ccc([N+](=O)[O-])cc1`, for which the AC50 was 8.91 µM (active).
Still for that read-out and setting: the value for `O=C(COc1ccc(-c2ccccc2)cc1)N/N=C/c1ccccc1Br` was 2.51 µM (active).
On to `CCOc1cc(/C=C2\N=C(C)OC2=O)cc(Br)c1OCC(=O)OC`, for which the “activity, negative = inhibition” value was -28.7% (inactive).
Regarding `O=C(c1ccco1)N1CCC[C@@]2(CCN(Cc3ccccc3)C2)C1`, the “activity, negative = inhibition” value is -21.5% (inactive).
Still for that read-out and setting: the figure for `O=C1C=CC(=Nc2cccc3c(N=C4C=CC(=O)O4)cccc23)O1` is -74.7% [at 11.4 µM] (inactive).
Take `COc1cc(/C=N/O)cc(Br)c1OCc1ccc(Cl)cc1`: the AC50 was 1.58 µM (active).
As to `Cc1cc(C)n2nc(SCc3cc(=O)oc4ccc5ccccc5c34)nc2n1`, the AC50 is 8.91 µM (active).
Same read-out and setting: the figure for `O=C(O)c1ccccc1N/N=C\c1ccnc2ccccc12` is 15.8 µM (active).
On to `CC(=O)NNC(=O)CCC(=O)Nc1ccccc1`, for which the “activity, negative = inhibition” value was 11.8% (inactive).
As for `CCCCSc1nc(C)cc(C)c1S(=O)(=O)c1ccccc1C`, the AC50 is 0.562 µM (active).
Consider `CC(C)=CCC/C(C)=C/CO/N=C1/C[C@@H](O)[C@@H](O)[C@@H]2[C@@H]3C(=O)N(C(C)(C)C)C(=O)[C@H]3CC[C@H]12`, for which the “activity, negative = inhibition” value was 12.2% [at 11.4 µM] (inactive).
The same measure, in the same setting: the figure for `O=C1C[C@@H](O)[C@@H](O)[C@H]2[C@@H]3C(=O)N(c4cccc(Oc5ccccc5)c4)C(=O)[C@@H]3CC[C@H]12` is 5.15% [at 11.4 µM] (inactive) and -20.4% [at 11.4 µM] (inactive).
Turning to `COc1ncc2nc(-c3ccc(Cl)cc3)c(=O)n(-c3ccccc3)c2n1`, the “activity, negative = inhibition” value is -31.9% (inactive).
In the case of `COc1cc(CNC2CCCC2)cc(Cl)c1OCc1ccccc1Cl`, the AC50 was 2.24 µM (active).
Still for that read-out and setting: the value for `CNc1nc(NCCOC23CC4CC(CC(C4)C2)C3)nc(OCC(F)(F)F)n1` was 1.41 µM (active).
For `COc1ccc(NC(=O)C2(c3ccc(NC(=O)c4ccc(OC(C)=O)cc4)cc3)CCCC2)cc1`, the “activity, negative = inhibition” value was 0.405% (inactive).
For `CCN1C(=O)c2cccc3c(NC(=O)c4cccc(N5C(=O)CCC5=O)c4)ccc1c23`, the “activity, negative = inhibition” value is -13.5% (inactive).
Same read-out and setting: the figure for `CO[C@@H]1COC(=O)C/C=C\[C@@H](C)[C@H](OC)COC(=O)[C@@H](C)COC(=O)C/C=C\[C@H]1C` is 4.43% [at 11.4 µM] (inactive).
For `Cc1cc(Cl)ccc1Oc1ncc(-c2ccc(Cl)cc2)cn1`, the AC50 is 2.51 µM (active).
The same measure, in the same setting: the figure for `COc1ccccc1NC(=S)NC(=O)c1ccc(-c2ccc(Cl)cc2)o1` is 8.91 µM (active).
Turning to `O=S(=O)(c1ccccc1)N1CCC2(CC1)CN(Cc1ccccc1)C2`, the “activity, negative = inhibition” value is -18.1% (inactive).
With `CN(C)CCNC(=O)c1cc(Br)ccc1Cl`, the “activity, negative = inhibition” value was -28.6% (inactive).
Consider `CC(C)(C)c1onc(OCP(=O)(O)O)c1C[C@@H](N)C(=O)O`, for which the “activity, negative = inhibition” value is -1.17% (inactive).
Regarding `CCCS(=O)(=O)N1CCN(CC2CC=CCC2)CC1` (centres undefined), the half-maximal activity concentration (AC50) was 3.98 µM (active).
In the case of `COc1cccc(Nc2ncc3nc(CCc4ccccc4)c(=O)n(Cc4cccs4)c3n2)c1`, the “activity, negative = inhibition” value is -7.96% (inactive).
As for `Cc1ccccc1-c1cc(-c2ccccc2O)on1`, the AC50 is 4.47 µM (active).
For `Cc1nn(-c2nc3ccccc3[nH]2)c(N)c1-c1ccc(Cl)cc1`, the AC50 was 4.47 µM (active).
Consider `O=P(O)(CCc1ccccc1)C(O)c1ccccc1` (centres undefined), for which the “activity, negative = inhibition” value was -48.5% (inactive).
Still for that read-out and setting: the figure for `COc1ccccc1CNS(=O)(=O)c1ccc2[nH]cc(C(=O)O)c(=O)c2c1` is -6.93% (inactive); for `CN(Cc1cc2ccccc2[nH]c1=O)S(C)(=O)=O` it is -24.3% (inactive).
As to `Cc1cc(NC(=O)c2ccccc2Cl)c(C(C)C)cc1O`, the AC50 is 3.98 µM (active).
Same read-out and setting: the figure for `C=CCC(NCc1ccco1)c1ccc(OC)cc1` (centres undefined) is 5.01 µM (active).
`Cc1nc2cnc(N(C)C)nc2n(CCc2ccccc2)c1=O`: the AC50 was 0.631 µM (active).
Regarding `O=C(Nc1cccc(F)c1)N1CC[C@@]2(CCCN(C(=O)c3cnccn3)C2)C1`, the “activity, negative = inhibition” value was 26.6% (inactive).
Still for that read-out and setting: the value for `COc1cc([C@@H](O)CO)ccc1OS(=O)(=O)O` was -27.9% (inactive); that for `O=C(O)C(=O)/C=C(\O)c1ccc(Br)cc1` was 29% [at 11.4 µM] (inactive).
Still for that read-out and setting: the figure for `COc1ccc(C2=NOC(C(=O)NCCN3CCOCC3)C2)cc1` (centres undefined) is 23.8% (inactive).
Consider `c1csc(CNc2ncncc2-c2ccoc2)c1`, for which the AC50 is 15.8 µM (active).
Regarding `NCCCC(=O)O`, the “activity, negative = inhibition” value was -39.8% (inactive).
Consider `NC(N)=N[C@@H]1C(O)[C@H](N=C(N)N)[C@@H](O)C(O)[C@H]1O` (some centres undefined), for which the activity, negative = inhibition is 12.7% [at 11.4 µM] (inactive).
The same measure, in the same setting: the value for `CCN1C(=O)[C@H]2[C@H]3[C@H](O)[C@H](O)C/C(=N/O[C@@H](C)c4cn([C@H](CO)Cc5ccccc5)nn4)[C@@H]3CC[C@@H]2C1=O` was 4.85% [at 11.4 µM] (inactive) and 16% [at 11.4 µM] (inactive).
For `CCCc1cc(=O)oc2cc(OCc3nn[nH]n3)ccc12`, the half-maximal activity concentration (AC50) is 25.1 µM (active).
Same read-out and setting: the value for `CC(=O)Nc1ccc(OC[C@@H](O)CNC(C)C)cc1` was “inactive”; that for `CC1=C(C#N)C(Nc2ccc(Cl)cn2)(C(F)(F)F)C(=O)N1` (centres undefined) was 0.794 µM (active); that for `ON(CCc1ccncc1)Cc1ccccc1` was 0.316 µM (active).
As to `Cc1cc(NC(=O)c2nn(C)c(C)c2[N+](=O)[O-])no1`, the “activity, negative = inhibition” value is 10.5% (inactive).
Same read-out and setting: the value for `C[C@H]1CC(C)(C)C[C@@](OCCN2CCCCC2)(c2ccccc2)C1` was -2.08% [at 11.4 µM] (inactive).
As for `Cc1[nH]nc(N2CCCCCC2)c1[N+](=O)[O-]`, the AC50 is 6.31 µM (active).
Turning to `CCn1nc2cc(C(=O)NCC34CC5CC(CC(C5)C3)C4)ccc2c1OC`, the AC50 was 22.4 µM (active).
Turning to `O=C(NCCCn1ccnc1)Nc1ccc(Cl)cc1`, the AC50 was 0.0562 µM (active).
`O=C(/C=C/c1cccc([N+](=O)[O-])c1)NCCN1CCOCC1`: the “activity, negative = inhibition” value was -22.3% (inactive).
The same measure, in the same setting: the figure for `COc1ccc(-c2nc3cnc(OC)nc3n(Cc3cccc(OC)c3)c2=O)cc1` is -7.4% (inactive); for `Cc1c(NC(=O)CN2CCN(c3ccccc3)CC2)c(=O)n(-c2ccccc2)n1C` it is -5.89% (inactive).
In the case of `O=C(O)[C@@H]1CCCN1Cc1cc2ccccc2c2ccccc12`, the activity, negative = inhibition was 31.6% [at 11.4 µM] (inactive).
Consider `Cc1cccc(NC(=O)CCCN2C(=O)c3cccc4cccc(c34)C2=O)c1`, for which the AC50 is 14.1 µM (active).
Take `CCOc1ncccc1C(=O)OCC(=O)Nc1cc(C)ccc1C`: the AC50 is 5.01 µM (active).
For `COc1ccc2[nH]cc(CCNc3ncncc3-c3ccc(N(C)C)cc3)c2c1`, the AC50 was 1.58 µM (active).
The same measure, in the same setting: the figure for `O=C1CC(c2ccccc2)Cc2nc(N3CCc4ccccc4C3)ncc21` (centres undefined) is 3.98 µM (active).
